Residue numbers refer to the chain shown, from its start. In all, about 24,000 sequences were measured (“enrichment r”: median about 0.99, highest 2% from about 3.7 on). This excerpt belongs to a sample that is enriched for the highest values.
T1: UNK ZnF1-3 (human, UniProt Q9C0B0 31-174)
T1 sequence: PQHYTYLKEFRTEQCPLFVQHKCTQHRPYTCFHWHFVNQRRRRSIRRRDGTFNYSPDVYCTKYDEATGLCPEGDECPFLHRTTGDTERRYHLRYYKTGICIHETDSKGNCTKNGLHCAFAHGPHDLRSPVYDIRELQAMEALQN

B1: chr16:94664806:94664807:+_ENSMUSG00000040785_ENSMUST00000117648|mus_hu|motif|central (ssRNA)
RNA: GGGAGUUCUACAGUCCGACGAUCAUGAUGACCCUCAAAAUAGGCAGCAGCAUUUUUAUCUGCUCUGUCAUUGGCGGCAAAAGACGGCACCACUGGUACUGAUCUUGGUAGCUGAUAUUCAGGAGAAAGGCUGGCCAAGGGUGUCAACAGAGGAUUGAGCAUCA
B2: chr7:7679991:7679992:-_ENSG00000106399_ENST00000396682|hu_hu|hu_hu_hu_mus_False|1_8 (ssRNA)
RNA: GGGAGUUCUACAGUCCGACGAUCUGGGAUGAAUCUUUUCCAGCUUCCCCACGAAGCACACGGGCCGGUCGAUAUACUGUGGUAACAUGCUGGCGUUGACGCGCGCUUUGGGGAGCUGCAUUAUGUCCACCAUGAUUAUGGUCCCAACAGAGGAUUGAGCAUCA
B3: chr13:100200574:100200575:-_ENSMUSG00000052727_ENSMUST00000064762|mus_hu|motif|central (ssRNA)
RNA: GGGAGUUCUACAGUCCGACGAUCAUAAUCUUCUUCAUCUGGGGACCUGGUUGUUUCCUCAGGCUUUUGAUAGGCAUAGCGGAAGUCACCAGGUGUCUUCCCUCCACUGUCCUUCUCCAGGCCAGGUGUGGACAAAUCUCUAUUCAACAGAGGAUUGAGCAUCA
B4: chr2:48026839:48026840:+_ENSG00000116062_ENST00000540021|hu_hu|hu_hu_hu_mus_False|58_68 (ssRNA)
RNA: GGGAGUUCUACAGUCCGACGAUCAUAGUGAGCCACUAGCGUCCUAAAUCUGGAACAGUGGCGGUCAUCUGAAAACUGACCUAUGAAAAACUUGCCCAGUGAAGUGUCCACAAAGCAAACACCAUACACACGAGUGUGACCAGACAACAGAGGAUUGAGCAUCA
B5: chrX:98862621:98862622:+_ENSMUSG00000034160_ENSMUST00000044475|mus_hu|mus_mus_mus_hu_False|48_68 (ssRNA)
RNA: GGGAGUUCUACAGUCCGACGAUCCUGCAUCUCCUUUAGAGUGUUUCCCAUAUUAGAGUAGGCAUCAGCAAAUGUAGGACUGAUUCGUAUGGCUUCUUUAUAAUGCAUCAGAGCUUCCUGCAGUUUUCCCUGCUGCUGCAGUACCAACAGAGGAUUGAGCAUCA
B6: chr4:109959997:109959998:-_ENSMUSG00000028546_ENSMUST00000106598|mus_hu|FALSE|FALSE (ssRNA)
RNA: GGGAGUUCUACAGUCCGACGAUCUGUUAUAUAUAAUUAAAGAUCCACAAAACACAGUGUGGAUGAUUGUAAAGCAAAUCAAUUAUUUUUGGGGGGGUGGGCGGGGGAGAGAAAGAAAAAAAAGAAAAGGAGCAGUGAGCUGAACAACAGAGGAUUGAGCAUCA
B7: chr12:86641468:86641469:-_ENSMUSG00000034290_ENSMUST00000040992|mus_hu|FALSE|FALSE (ssRNA)
RNA: GGGAGUUCUACAGUCCGACGAUCCAAGACCUCCCACAAUGUUGAUAAGAUUAUCAAACAUUUUGGUCUGGGGAAGAUGAAACAAAAUUAAUUUAGCUGUUUAUAGGAAGGUGGGAUGUGAGACUCAUCAAAGGUAGGAUGUGUCAACAGAGGAUUGAGCAUCA
B8: chr1:205685097:205685098:-_ENSG00000069275_ENST00000367142|hu_hu|motif|central (ssRNA)
RNA: GGGAGUUCUACAGUCCGACGAUCUAUCAAGCCUGACUAUUGAGCACCUGUAUCCAGUUGAGUCACCACCACUGUCCUCCGGUUUGCAUGCAUGAUUUGAGGGGAAGACUAGAGUGUUUUAAAUCAUCAAUAAAAAGUGGAGAACAACAGAGGAUUGAGCAUCA
B9: chr2:238002776:238002777:+_ENSG00000198612_ENST00000392008|hu_hu|FALSE|FALSE (ssRNA)
RNA: GGGAGUUCUACAGUCCGACGAUCGAUUGAAGUAUACGCUUGAGAGACCAGGGCAAAGGCGCGUCUCCUUGUUGCAUCUCUAAGUGCUUCCAUAAUUGGCUGGACCGUCUCAGACCACUGGUGAGCGUUGAUGGUUGUAUAGAUCAACAGAGGAUUGAGCAUCA
B10: chr4:109959997:109959998:-_ENSMUSG00000028546_ENSMUST00000106598|mus_mus|FALSE|FALSE (ssRNA)
RNA: GGGAGUUCUACAGUCCGACGAUCUAUAUAUAUAUAUUAAAGAUCCACAGACCACAGUGUGGAUGAUUGUAAAGUAAAUCUAUUAUUGGGAGGGGGUGGGGUGGGAAAGAAAGGGGGAAAAAAAAGAGAGGAAGAAAAGGCGCACAACAGAGGAUUGAGCAUCA
B11: chr8:73998637:73998638:+_ENSMUSG00000074247_ENSMUST00000124745|mus_hu|FALSE|FALSE (ssRNA)
RNA: GGGAGUUCUACAGUCCGACGAUCCUUGAUACAGGUUACAGCAUAAAUAAAAACUCAAGGAAAAUAAAUACAUCGGCUCCUAUGAGGUUGGAAGUGGUGUGGACGCAGGGUGUGGAUGGGCCGGCAGGGAGGCGGGCGGGCGGGCAACAGAGGAUUGAGCAUCA
B12: chr4:109959997:109959998:-_ENSMUSG00000028546_ENSMUST00000106598|mus_mus|motif|central (ssRNA)
RNA: B10 RNA with U80G, A81G
B13: chr16:49913422:49913423:+_ENSMUSG00000055447_ENSMUST00000084838|mus_mus|motif|central (ssRNA)
RNA: GGGAGUUCUACAGUCCGACGAUCGCUCUCUACGAUUGUAUAAGUGGAGGGCAGACAAUAAAUAAAAAUUGAAUAGAGGCGGUGACAGCAGAAAUCGGGAUUUGGGAGAGAAAAGCGCAUUGUGGGACAAAACAGAUGCGUGGUCAACAGAGGAUUGAGCAUCA
B14: chr1:46159212:46159213:+_ENSG00000159596_ENST00000372025|hu_mus|hu_hu_hu_mus_True|8_68 (ssRNA)
RNA: GGGAGUUCUACAGUCCGACGAUCUCUGAUCCCUCCCAAGAAAGCUAGGAAACCGGCUCCAUAAGCCAUCUGAGUAAAAGCUAGGACGGGGAUAUAAGACUUUGUUAUUACCAUGAGAAGUGGGGGAGCAACGAAGGGGAUUAACAACAGAGGAUUGAGCAUCA
B15: chr16:49913422:49913423:+_ENSMUSG00000055447_ENSMUST00000084838|mus_mus|FALSE|FALSE (ssRNA)
RNA: B13 RNA with G80U, G81A
B16: chr8:27092522:27092523:-_ENSMUSG00000037251_ENSMUST00000061850|mus_mus|FALSE|FALSE (ssRNA)
RNA: GGGAGUUCUACAGUCCGACGAUCAGCGGGGUGGGUUGUUGUUUGCUGUUGGUCGGUGUUUGUGAAGUGGUCGUGGGCGAAGAAGAAACAAGAAGAAAUGAGAUAUCUUGGCAGCAAAGAUCAUUGCUCCAAGGAACUCGACACCAACAGAGGAUUGAGCAUCA
B17: chr1:46159212:46159213:+_ENSG00000159596_ENST00000372025|hu_mus|hu_hu_hu_mus_True|68_98 (ssRNA)
RNA: B14 RNA with C44A, A130G, C131U, G132A
B18: chr6:36760027:36760028:-_ENSMUSG00000029838_ENSMUST00000101534|mus_hu|FALSE|FALSE (ssRNA)
RNA: GGGAGUUCUACAGUCCGACGAUCGUACCCGGCUCGCUGCAGCUCCUGCUUGGGCCGCUGCUGCUCUCCCCGCCUUCUGGACGGAUGACUCACUGGUCUCUUUCUUCCCCUCUCUCCACUUUGGAUUUUCCUCUGCUCUGGGGCCAACAGAGGAUUGAGCAUCA
B19: chr5:37680062:37680063:+_ENSMUSG00000029121_ENSMUST00000031004|mus_hu|mus_mus_mus_hu_False|8_38 (ssRNA)
RNA: GGGAGUUCUACAGUCCGACGAUCUUUGGGUGUAGCUGGUACCUCGUACACAGGACCGUCAUACAUGCCCCUGGAAACCCCUUGCAAUCCAAAAACCUUGCUUCUGAUUUUGACGCGCUGGUACAGGUGCUCUGGGAACGCCUUCAACAGAGGAUUGAGCAUCA
B20: chr18:54424204:54424205:+_ENSG00000091157_ENST00000357574|hu_mus|FALSE|FALSE (ssRNA)
RNA: GGGAGUUCUACAGUCCGACGAUCCCAGGCGUGGAGACAGGACAUGAAUAAUUUUGCGGUAUCCAUAGUAAGGUUGUAUUCUAGUAGGGUCAGUGGCUUGGACUUGCUGGCCCGGUACUCAGGGUCACUAUCCUCCCUGCUCUGCAACAGAGGAUUGAGCAUCA
B21: 95985174_95988629_161_5pUTR_ENSMUSG00000038486_ENSMUST00000035371|mouse|control|control (ssRNA)
RNA: GGGAGUUCUACAGUCCGACGAUCGGCUAAACUGAGGAUCCAAGAUAUUUCAGGGAGGGCUGCCUAUUUUUCUUCUGAGAGGCUCUGAAGACCUGAGCUUGGUUCCCCGGGUCAGGGAGUCCCCGGGUGAGGGAGGGGGUCCAGCAACAGAGGAUUGAGCAUCA
B22: chr8:35203877:35203878:-_ENSMUSG00000031513_ENSMUST00000033910|mus_hu|motif|central (ssRNA)
RNA: GGGAGUUCUACAGUCCGACGAUCGGAAGGGCACAUCCAAGCAUCAAAAACAUCAGUCCGAUUGCUCCUCCAAAGGACAAACGGAUCAAAGCUUUGAUGCCUGCCAUGGCGGUGACGUCGCUCCUGGCUCCACGACCCGAGGCGCAACAGAGGAUUGAGCAUCA

target: T1, UNK ZnF1-3; assay: nsRBNS (natural sequence RNA bind-n-seq); RBNS binding buffer (assumed for nsRBNS): 25 mM Tris pH 7.5, 150 mM KCl, 3 mM MgCl2, 0.01% Triton X-100, 500 ug/ml BSA, 20 U/ml SUPERase-In, 4 C; UNK is unkempt and MSI1 is Musashi-1; names of the RNAs are library labels; protein concentration not given here; high values mean tight binding

Binder	binding signal
B1	1.61 enrichment R
B2	0.387 enrichment R
B3	0.378 enrichment R
B4	1.18 enrichment R
B5	1.06 enrichment R
B6	3.98 enrichment R
B7	1.55 enrichment R
B8	2.19 enrichment R
B9	0.907 enrichment R
B10	5.2 enrichment R
B11	3.01 enrichment R
B12	5.4 enrichment R
B13	3.75 enrichment R
B14	1.56 enrichment R
B15	3.41 enrichment R
B16	1.76 enrichment R
B17	1.71 enrichment R
B18	0.683 enrichment R
B19	0.747 enrichment R
B20	0.993 enrichment R
B21	1.92 enrichment R
B22	0.394 enrichment R

— publication PMC12136788
